Measurements taken from PubChem BioAssay (NCATS).
Records with an inconclusive call do not appear. Where a call stands in place of a potency, no number is given. Values without a mark were called inactive. Activity calls are given as the source filed them. Calls come from the whole dose curve; as a rule, active = well fitted inhibition curve with a large enough effect; inconclusive = small, poorly fitted or top-dose-only effect; inactive = no such curve, though single readings can be large or run the other way.

System: Zika virus NS2B-NS3 protease (unlinked complex)
Test: Primary screen GU Rhodamine qHTS for Zika virus inhibitors: Unlinked NS2B-NS3 protease assay (AID 1347159); note: nearly all actives have a fitted effect of over 60% in size
Conditions: Recombinant ZIKV NS2B-NS3 protease, Rhodamine110 substrate fluorescence; series mostly up to 107 µM
Summary of the method: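 Percent inhibition came from the 15-min rise in Rhodamine110 fluorescence (1.5 microM substrate, ~15% conversion), normalized to no-inhibitor and no-enzyme wells and Hill-fitted. Unlinked protease, 25 nM, pH 8.0 Tris buffer; compounds up to 114 microM, 15-min preincubation.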

Q: For CC(C)N(C[C@H]1O[C@@H](n2cnc3c(N)ncnc32)[C@H](O)[C@@H]1O)C1CC(CCc2nc3ccc(C(C)(C)C)cc3[nH]2)C1 (stereo not given in full), which Potency is on record?
A: inactive

Q: How did the Potency turn out when CC1=CC2(O)/C=C/C(C)(O)CC(O)/C=C/C(=O)OC23C(=O)NC(CC(C)C)C3C1C (stereo not given) was run?
A: inactive

Q: Which Potency does the source give for CC/C=C/CC1=C(CCCCCCCC(=O)O)CCC1=O here?
A: inactive

Q: C[C@@H]1CC[C@]2(C(=O)O)CC[C@]3(C(=O)O)C(=CCC4[C@@]5(C)CC[C@H](O[C@@H]6O[C@@H](C)[C@H](O[C@@H]7O[C@H](CO)[C@@H](O)[C@H](O)[C@H]7O)[C@@H](O)[C@H]6O)C(C)(C)C5CC[C@]43C)C2[C@H]1C (stereo not given in full) was tested. Which Potency did it give?
A: inactive

Q: Which Potency does the source give for Cc1ccc(Sc2cncc3sc(C(N)=O)cc23)cc1 here?
A: inactive

Q: For O=C(CCCCc1ccc2ccccc2c1)C(F)(F)F, which Potency is on record?
A: inactive

Q: With COc1c(C)c(OCC=C(C)C)cc2c1C(=O)NC2=O as the compound, how does the Potency read?
A: inactive

Q: For C[C@@H]1O[C@@H](O[C@H]2[C@H](OC(=O)[C@]34CCC(C)(C)C[C@H]3C3=CCC5[C@@]6(C)CC[C@H](O[C@@H]7O[C@H](CO[C@@H]8OC[C@H](O)[C@H](O)[C@H]8O)[C@@H](O)[C@H](O)[C@H]7O)C(C)(C)C6CC[C@@]5(C)[C@]3(C)C[C@H]4O)OC[C@@H](O)[C@@H]2O)[C@H](O)[C@H](O)[C@H]1O[C@@H]1OC[C@H](O)[C@H](O[C@@H]2OC[C@@H](O)[C@H](O)[C@H]2O)[C@H]1O (stereo not given in full), which activity change, negative = inhibition is on record?
A: -11.8% [at 19.1 µM]

Q: With CN(NC(=O)CC(=O)NN(C)C(=S)c1ccccc1)C(=S)c1ccccc1 as the compound, how does the Potency read?
A: inactive

Q: Which Potency does the source give for CC(=O)O[C@@H]1[C@@H](OC(=O)/C=C/c2ccccc2)[C@H](C)O[C@@H](O[C@H]2[C@@H]3C=CO[C@@H](O[C@@H]4O[C@H](CO)[C@@H](O)[C@H](O)[C@H]4O)[C@@H]3[C@@]3(CO)O[C@@H]23)[C@@H]1OC(C)=O here?
A: inactive

Q: With CC(=O)O[C@@]1(C)C[C@@H](O)[C@]2(O)C=CO[C@@H](O[C@@H]3O[C@H](CO)[C@@H](O)[C@H](O)[C@H]3O)[C@@H]21 as the compound, how does the Potency read?
A: inactive

Q: CCN(c1cc(C#CCN2CCOCC2)cc(C(=O)NCc2c(C)cc(C)[nH]c2=O)c1C)C1CCC(N(C)CCOC)CC1 (stereo not given) was tested. Which Potency did it give?
A: inactive

Q: CCC(C)(O)C(O)C(=O)OCc1ccc(O[C@@H]2O[C@H](CO)[C@@H](O)[C@H](O)[C@H]2O)c(OC)c1 (stereo not given in full) was tested. Which Potency did it give?
A: inactive

Q: Which Potency does the source give for O=C(OCC12OC1C=CC(OC(=O)c1ccccc1)C2O)c1ccccc1 (stereo not given) here?
A: inactive

Q: With C[C@H]1CN(C[C@H](Cc2ccccc2)C(=O)NCC(=O)O)CC[C@@]1(C)c1cccc(O)c1 as the compound, how does the Potency read?
A: inactive

Q: With C/C=C(\C)C(=O)O[C@@H]1CC2[C@@H](CC=C3C[C@@H](O[C@H]4C[C@H](OC)[C@H](O[C@H]5C[C@H](OC)[C@H](O[C@H]6C[C@H](OC)[C@H](O[C@H]7C[C@@H](OC)[C@H](O[C@@H]8O[C@H](CO)[C@@H](O)[C@H](O)[C@H]8O)[C@@H](C)O7)[C@@H](C)O6)[C@@H](C)O5)[C@@H](C)O4)CC[C@@]32C)[C@@]2(O)CC[C@H](C(C)=O)[C@@]12C (stereo not given in full) as the compound, how does the activity change, negative = inhibition read?
A: 20.3% [at 19.1 µM]

Q: COc1c(OC2OC(CO)C(O)C(O)C2O)ccc(O)c1C(=O)OCc1ccccc1O[C@@H]1O[C@H](CO)[C@@H](O)[C@H](O)[C@H]1O (stereo not given in full) was tested. Which Potency did it give?
A: inactive

Q: COc1cc(/C=C/C(=O)OC2CC(OC(C)=O)C(OC(C)=O)C3C2CCC2C(=O)OC(c4ccoc4)CC23C)ccc1O[C@@H]1O[C@H](CO)[C@@H](O)[C@H](O)[C@H]1O (stereo not given in full) was tested. Which Potency did it give?
A: inactive

Q: Which Potency does the source give for COc1cccc2c1CCC[C@H]2CN(C)CCc1ccc2ccoc2c1 here?
A: inactive

System: Zika virus NS2B-NS3 protease (linked construct)
Test: Primary screen NINDS Rhodamine qHTS for Zika virus inhibitors (AID 1347160); note: nearly all actives have a fitted effect of over 55% in size; note: potency is the fitted concentration of half-maximal effect
Conditions: purified NS2B-NS3 protease, Rhodamine110 substrate fluorescence; series mostly up to 57.1 µM
Summary of the method: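 Rhodamine110-peptide cleavage (1.5 µM substrate) by 25 nM linked NS2B-NS3 enzyme at pH 8.0 (Tris, Tween 20), after 15 min RT preincubation with compounds; 15-min fluorescence change normalized to controls and Hill-fitted.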

Q: How did the Potency turn out when CCNC(=O)[C@@H]1CCCN1C(=O)[C@H](CCCN=C(N)N)NC(=O)[C@H](CC(C)C)NC(=O)[C@@H](C)NC(=O)[C@H](Cc1ccc(O)cc1)NC(=O)[C@H](CO)NC(=O)[C@H](Cc1c[nH]c2ccccc12)NC(=O)[C@H](Cc1cnc[nH]1)NC(=O)[C@@H]1CCC(=O)N1 was run?
A: inactive

Q: How did the Potency turn out when O=C(O)C[C@H]1CCC(=O)[C@@H]1C/C=C\CCOC1OC(CO)C(O)C(O)C1O (stereo not given in full) was run?
A: inactive

Q: How did the Potency turn out when CC(C)N(C[C@H]1O[C@@H](n2cnc3c(N)ncnc32)[C@H](O)[C@@H]1O)C1CC(CCc2nc3ccc(C(C)(C)C)cc3[nH]2)C1 (stereo not given in full) was run?
A: inactive

Q: For CC1=CC2(O)/C=C/C(C)(O)CC(O)/C=C/C(=O)OC23C(=O)NC(CC(C)C)C3C1C (stereo not given), which Potency is on record?
A: inactive

Q: How did the Potency turn out when CC/C=C/CC1=C(CCCCCCCC(=O)O)CCC1=O was run?
A: inactive

Q: For C[C@@H]1CC[C@]2(C(=O)O)CC[C@]3(C(=O)O)C(=CCC4[C@@]5(C)CC[C@H](O[C@@H]6O[C@@H](C)[C@H](O[C@@H]7O[C@H](CO)[C@@H](O)[C@H](O)[C@H]7O)[C@@H](O)[C@H]6O)C(C)(C)C5CC[C@]43C)C2[C@H]1C (stereo not given in full), which Potency is on record?
A: inactive

Q: How did the Potency turn out when CC1(C)CC2C(C1)C1(C)CCC13OC3(CO)C2O (stereo not given) was run?
A: inactive

Q: Which Potency does the source give for CC(=O)OCCC(C)CCC1C(C)(O)CCC2C(C)(C)CCCC21C (stereo not given) here?
A: 11.2 µM (active)

Q: C[C@]12C=CC(=O)C=C1CC[C@@H]1[C@@H]2[C@@H](O)C[C@@]2(C)[C@H]1CC[C@]2(O)C(=O)COC(=O)CCC(=O)O was tested. Which Potency did it give?
A: inactive

Q: Cc1ccc(Sc2cncc3sc(C(N)=O)cc23)cc1 was tested. Which Potency did it give?
A: inactive

Q: Which Potency does the source give for O=C(CCCCc1ccc2ccccc2c1)C(F)(F)F here?
A: inactive

Q: For COc1c(C)c(OCC=C(C)C)cc2c1C(=O)NC2=O, which Potency is on record?
A: inactive

Q: C[C@@H]1O[C@@H](O[C@H]2[C@H](OC(=O)[C@]34CCC(C)(C)C[C@H]3C3=CCC5[C@@]6(C)CC[C@H](O[C@@H]7O[C@H](CO[C@@H]8OC[C@H](O)[C@H](O)[C@H]8O)[C@@H](O)[C@H](O)[C@H]7O)C(C)(C)C6CC[C@@]5(C)[C@]3(C)C[C@H]4O)OC[C@@H](O)[C@@H]2O)[C@H](O)[C@H](O)[C@H]1O[C@@H]1OC[C@H](O)[C@H](O[C@@H]2OC[C@@H](O)[C@H](O)[C@H]2O)[C@H]1O (stereo not given in full) was tested. Which activity change, negative = inhibition did it give?
A: -14.5% [at 10.7 µM]

Q: With OC[C@H]1O[C@@H](OC(CCCCc2ccc(O)cc2)CCc2ccc(O)cc2)[C@H](O[C@@H]2OC[C@](O)(CO)[C@H]2O)[C@@H](O)[C@@H]1O (stereo not given in full) as the compound, how does the Potency read?
A: inactive

Q: For CN(NC(=O)CC(=O)NN(C)C(=S)c1ccccc1)C(=S)c1ccccc1, which Potency is on record?
A: inactive

Q: Which Potency does the source give for CC(=O)OC[C@]1(O)[C@H]2[C@H](OC(=O)CC(C)C)OC=C(CO[C@@H]3O[C@H](CO)[C@@H](O)[C@H](O)[C@H]3O)[C@H]2C[C@@H]1O here?
A: inactive

Q: CC(=O)O[C@@H]1[C@@H](OC(=O)/C=C/c2ccccc2)[C@H](C)O[C@@H](O[C@H]2[C@@H]3C=CO[C@@H](O[C@@H]4O[C@H](CO)[C@@H](O)[C@H](O)[C@H]4O)[C@@H]3[C@@]3(CO)O[C@@H]23)[C@@H]1OC(C)=O was tested. Which Potency did it give?
A: inactive

Q: With CC(=O)O[C@@]1(C)C[C@@H](O)[C@]2(O)C=CO[C@@H](O[C@@H]3O[C@H](CO)[C@@H](O)[C@H](O)[C@H]3O)[C@@H]21 as the compound, how does the Potency read?
A: inactive

Q: CC1(C)C(=O)C(C)(C)c2cc(C(=O)Nc3ccc(C(=O)O)cc3)ccc21 was tested. Which Potency did it give?
A: inactive

Q: Which Potency does the source give for CNC(=O)O[C@H]1COc2ccc(N3CCN(C4COC4)CC3)cc2[C@@H]1NC(=O)c1ccc(F)cc1 here?
A: inactive

Q: Which Potency does the source give for CCN(c1cc(C#CCN2CCOCC2)cc(C(=O)NCc2c(C)cc(C)[nH]c2=O)c1C)C1CCC(N(C)CCOC)CC1 (stereo not given) here?
A: inactive

Q: CC1CCC2(C)C(CC(O)C(O)C23CO3)C1(C)CCC1=CC(O)OC1=O (stereo not given) was tested. Which Potency did it give?
A: inactive

Q: With CCC(C)(O)C(O)C(=O)OCc1ccc(O[C@@H]2O[C@H](CO)[C@@H](O)[C@H](O)[C@H]2O)c(OC)c1 (stereo not given in full) as the compound, how does the Potency read?
A: inactive

Q: How did the Potency turn out when CC1CCC2(C(=O)OC3OC(CO)C(O)C(O)C3O)CCC3(C(=O)O)C(=CCC4C5(C)CCC(OC6OC(C)C(O)C(O)C6O)C(C)(C)C5CCC43C)C2C1C (stereo not given) was run?
A: inactive

Q: For CN(C)c1cccc(-c2c3c(=O)n(-c4ccccc4Cl)[nH]c3cc(=O)n2C)c1, which Potency is on record?
A: inactive

Q: For O=C(/C=C/c1ccc(O)cc1)OCC1=C[C@@H](O)[C@@H]2C=CO[C@@H](O[C@@H]3O[C@H](CO)[C@@H](O)[C@H](O)[C@H]3O)[C@H]12, which Potency is on record?
A: inactive

Q: With O=C(OCC12OC1C=CC(OC(=O)c1ccccc1)C2O)c1ccccc1 (stereo not given) as the compound, how does the Potency read?
A: inactive

Q: For CCOC(=O)[C@H](CCc1ccccc1)CC1(C(=O)N[C@H]2CCc3ccccc3N(CC(=O)O)C2=O)CCCC1, which Potency is on record?
A: inactive

Q: Which Potency does the source give for C[C@H]1CN(C[C@H](Cc2ccccc2)C(=O)NCC(=O)O)CC[C@@]1(C)c1cccc(O)c1 here?
A: inactive

Q: For C/C=C(\C)C(=O)O[C@@H]1CC2[C@@H](CC=C3C[C@@H](O[C@H]4C[C@H](OC)[C@H](O[C@H]5C[C@H](OC)[C@H](O[C@H]6C[C@H](OC)[C@H](O[C@H]7C[C@@H](OC)[C@H](O[C@@H]8O[C@H](CO)[C@@H](O)[C@H](O)[C@H]8O)[C@@H](C)O7)[C@@H](C)O6)[C@@H](C)O5)[C@@H](C)O4)CC[C@@]32C)[C@@]2(O)CC[C@H](C(C)=O)[C@@]12C (stereo not given in full), which activity change, negative = inhibition is on record?
A: 1.97% [at 10.7 µM]

Q: Which Potency does the source give for COc1c(OC2OC(CO)C(O)C(O)C2O)ccc(O)c1C(=O)OCc1ccccc1O[C@@H]1O[C@H](CO)[C@@H](O)[C@H](O)[C@H]1O (stereo not given in full) here?
A: inactive

Q: With COc1cc(/C=C/C(=O)OC2CC(OC(C)=O)C(OC(C)=O)C3C2CCC2C(=O)OC(c4ccoc4)CC23C)ccc1O[C@@H]1O[C@H](CO)[C@@H](O)[C@H](O)[C@H]1O (stereo not given in full) as the compound, how does the Potency read?
A: inactive

Q: COc1cc(NC(=O)c2ccccn2)ccc1Cl was tested. Which Potency did it give?
A: inactive

Q: Which Potency does the source give for C[C@]1(O)CC[C@@H]2C(C(=O)O)=CO[C@@H](O[C@@H]3O[C@H](COC(=O)c4ccc(O)cc4)[C@@H](O)[C@H](O)[C@H]3O)[C@@H]21 here?
A: inactive

Q: With CC[C@@H](c1ccc(F)c(F)c1)n1c(C(=O)OC)c(-c2ccno2)[nH]c1=S as the compound, how does the Potency read?
A: inactive

Q: Which Potency does the source give for CC1CCCC2OC2C(=O)c2c(O)cc(O)cc2CC(=O)O1 (stereo not given) here?
A: inactive
